# Results reported in the supplement of paper PMC7801607.
# Legend:
# CHO = experiment: % viability of CHO cells (MTT); higher = less toxic; conditions: 48 h
# How it was run: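 CHO cells seeded at 10^6 cells/well were exposed to compound at 2 or 20 µM for 48 h. Survival, as percent of untreated cells, was measured with the colorimetric tetrazolium (MTT) assay.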
# HepG2-A16-CD81 = experiment: % inhibition of HepG2 viability (CellTiter-Glo); higher = more toxic; conditions: 5 µM;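 also: HepG2-A16-CD81 hepatoma cells plated as in the liver-stage assay but without sporozoites, with DMSO wells as negative and 25 µM puromycin as positive control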
# [1] = tested on: Plasmodium falciparum NF54 stage IV/V gametocytes; experiment: % inhibition of gametocyte viability (PrestoBlue); higher = more inhibition; conditions: 48 h
# How it was run: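 Compound was tested at 1 or 5 µM against Stage IV/V NF54 gametocytes plated at 100 µL/well (2% gametocytaemia, 5% haematocrit). After 48 h of stationary, hypoxic incubation at 37 °C, 10 µL PrestoBlue was added for 2 h before reading 612 nm fluorescence from 70 µL of transferred supernatant. Gametocyte viability inhibition, as a percentage, was scaled against vehicle and kill controls from a single run.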
# [2] = tested on: Plasmodium falciparum NF54 asexual blood stage; experiment: % inhibition of asexual blood stage proliferation (pLDH); higher = more inhibition; conditions: 72 h
# How it was run: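 In 96-well plates, compound at 2 or 20 µM was added to Plasmodium falciparum NF54 ring-stage cultures (1% haematocrit, 2% parasitaemia). Plates were incubated for 72 h at 37 °C in 4% CO2, 3% O2 and 93% N2, and survival was then read at 620 nm using the parasite lactate dehydrogenase assay. Inhibition of asexual proliferation, expressed as a percentage, was normalised to controls.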
# [3] = tested on: Plasmodium falciparum NF54 stage IV/V gametocytes; experiment: % inhibition of gametocyte viability (ATP bioluminescence); higher = more inhibition; conditions: 24 h
# How it was run: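 Density gradients were used to enrich stage IV/V NF54 gametocytes, which were then seeded into 96-well plates at 30,000 per well with compound at 1 or 5 µM. The plates were incubated at 37 °C for 24 h, and ATP was measured with the Promega BacTiter Glo bioluminescence system. Percent inhibition of gametocyte viability was normalised to the plate controls from a single run.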
# [4] = tested on: Plasmodium falciparum NF54 stage IV/V gametocytes; experiment: % inhibition of gametocyte viability (luciferase reporter); higher = more inhibition; conditions: 48 h
# How it was run: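 Percent inhibition came from luminescence and was normalised to controls in a single run. Gametocytes (stage IV/V, NF54-Pfs16-GFP-Luc line, 2% gametocytaemia, 2% haematocrit) were treated with compound at 1 or 5 µM and incubated for 48 h at 37 °C without agitation under hypoxia. Readings used 30 µL lysate with 30 µL Promega luciferin substrate on a GloMax-Multi+ reader, integrating for 10 s.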
Structure (SMILES),% viability of CHO cells (CHO; 2 µM) [%],% viability of CHO cells (CHO; 20 µM) [%],% inhibition of HepG2 viability (HepG2-A16-CD81) [%],% inhibition of gametocyte viability ([1]; 1 µM) [%],% inhibition of gametocyte viability ([1]; 5 µM) [%],% inhibition of asexual blood stage proliferation ([2]; 2 µM) [%],% inhibition of asexual blood stage proliferation ([2]; 20 µM) [%],% inhibition of gametocyte viability ([3]; 1 µM) [%],% inhibition of gametocyte viability ([3]; 5 µM) [%],% inhibition of gametocyte viability ([4]; 1 µM) [%],% inhibition of gametocyte viability ([4]; 5 µM) [%]
COc1cc(C(C)(C)CCCC(C)C)cc(OC)c1OC,108,76.7,7.92,11.5,6.64,-22,48.9,2.47,< 0,8.33,< 0
C[N+]1(C)CCCC(OC(=O)C(O)(c2ccccc2)c2ccccc2)C1 (stereo not drawn),122,140,-0.474,23.3,9.34,26,73.9,< 0,< 0,< 0,3.73
CN1C(=O)C(c2ccccc2)C(=O)N(c2ccccc2)c2cc(C(F)(F)F)ccc21 (stereo not drawn),95.2,110,3.09,20.2,14.5,-15.6,32.9,< 0,< 0,11.6,< 0
CCN1CCN(Cc2nc3ccc([N+](=O)[O-])cc3c(=O)n2-c2ccccc2F)CC1,105,105,-4.34,< 0,< 0,33,24.4,13.8,17.7,9.48,< 0
COc1ccccc1CN[C@H]1C2CCN(CC2)[C@H]1C(c1ccccc1)c1ccccc1,102,117,-1,17.5,8.85,-2.68,93,7.68,29.7,15.2,< 0
C[C@H]1CC[C@]2(NC1)O[C@H]1C[C@H]3[C@@H]4CC[C@H]5C[C@@H](O)CC[C@]5(C)[C@H]4CC[C@]3(C)[C@H]1[C@@H]2C,105,117,-5.8,13.5,28.1,35.3,33.7,< 0,< 0,14.1,0.706
O=C(NC12CC3CC(CC(C3)C1)C2)c1cc2ccccc2[nH]1,103,134,5.16,36.4,12.5,35,73.8,< 0,< 0,< 0,< 0
CC(C)Oc1cccc(NC(=O)c2ccccc2C(F)(F)F)c1,88.6,112,3.41,2.75,< 0,2.15,9.83,3.08,< 0,< 0,< 0
Nc1c(C(=O)NCc2ccco2)c2nc3ccccc3nc2n1CCN1CCCCC1,104,57.3,10.7,23.5,46.1,77.4,116,51.4,59.7,13.7,0.236
CCCCc1ccc(C(=O)O)nc1,90.2,130,-0.607,< 0,2.97,83.3,44,5.47,< 0,7.1,6.9
C[C@@]1(O)[C@H](O)[C@@H](CO)O[C@H]1n1ccc2c(N)ncnc21,127,92,-1.39,< 0,2.26,14.8,43.2,12.3,7.84,1.8,< 0
NC1(C(=O)O)CCP(=O)(O)CC1 (stereo not drawn),113,81.6,-2.82,< 0,< 0,12.3,13.4,< 0,< 0,< 0,9.64
COC(=O)Nc1nc2ccccc2[nH]1,99.1,110,-1.93,< 0,< 0,6.96,10.6,1.54,< 0,< 0,< 0
